Structures can show the parent of a compound that is named as a salt.
Experiments:
Assay in all cases: Euclidean distance of Cell Painting phenotypic profile (signed KS, 77 features) to DMSO centroid (dimensionless distance); 5 or 10 uM (library dependent); higher = stronger phenotypic change vs DMSO (phenoactivity)
Conditions in all cases: 48 h
786-O = system: 786-O
How it was run: (§1)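 Five cancer lines, together with a healthy fibroblast line, received library compounds for 48 h at a library-dependent 10 or 5 uM and 0.1% DMSO final. Harmony then derived 77 features from confocal 20X images (9 fields/well) of the stained cells, scoring each as a signed Kolmogorov-Smirnov statistic against same-plate vehicle wells. After plate-position correction, correlation weighting and replicate averaging at the top dose, phenoactivity was taken as each profile's Euclidean distance to the median vehicle profile.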

A549 = system: A549
How it was run: as §1

DU145 = system: DU145
How it was run: as §1

FB = system: FB
How it was run: as §1

HEPG2 = system: HEPG2
How it was run: as §1

OVCAR4 = system: OVCAR4
How it was run: as §1

SMILES | Euclidean distance (786-O) | Euclidean distance (A549) | Euclidean distance (DU145) | Euclidean distance (FB) | Euclidean distance (HEPG2) | Euclidean distance (OVCAR4)
COc1cc2nc(N3CCN(C(=O)C4CCCO4)CC3)nc(N)c2cc1OC (stereo unspecified) [Terazosin HCl Dihydrate] | 1.02 | 0.591 | 1.34 | 1.07 | 1.69 | 1.43
COc1ccc2c(c1)c(CC(=O)O)c(C)n2C(=O)c1ccc(Cl)cc1 [Indomethacin] | 1.44 | 0.49 | 1.66 | 0.86 | 1.8 | 1.2
CCC/C=C1\OC(=O)C2=C1CCC=C2 [Ligustilide] | 0.797 | 0.613 | 0.83 | 1.01 | 0.638 | 1.1
CC(C)c1cc(C(=O)N2Cc3ccc(CN4CCN(C)CC4)cc3C2)c(O)cc1O | 3.5 | 2.81 | 3.91 | 2.97 | 2.99 | 2.89
N=C(N)NS(=O)(=O)c1ccc(N)cc1 [Sulfaguanidine] | 1.11 | 0.776 | 1.03 | 0.936 | 0.524 | 1.55
Cc1c(C(=O)N2CCOc3ccc(-c4ccc(N)nc4)cc3C2)ccc(S(C)(=O)=O)c1F | 2.49 | 2.65 | 1.99 | 3.46 | 2.59 | 3.43
Cc1ccc(-c2cc(C(F)(F)F)nn2-c2ccc(S(N)(=O)=O)cc2)cc1 [Celecoxib] | 1.6 | 1.23 | 1.67 | 1.09 | 1.08 | 1.37
N[C@@H](Cc1cc(I)c(Oc2cc(I)c(O)c(I)c2)c(I)c1)C(=O)O [L-Thyroxine] | 1.38 | 1.12 | 1.19 | 0.961 | 0.718 | 1.45
COC(=O)N[C@H](C(=O)N1CC2(CC2)C[C@H]1c1nc(-c2ccc3c(c2)C(F)(F)c2cc(-c4ccc5[nH]c([C@@H]6[C@H]7CC[C@H](C7)N6C(=O)[C@@H](NC(=O)OC)C(C)C)nc5c4)ccc2-3)c[nH]1)C(C)C [Ledipasvir (GS5885)] | 1.65 | 1.83 | 1.33 | 1.94 | 1.09 | 1.18
CC(C)(C)c1nc(-c2cccc(NS(=O)(=O)c3c(F)cccc3F)c2F)c(-c2ccnc(N)n2)s1 [Dabrafenib Mesylate] | 1.18 | 1.23 | 1.47 | 3.79 | 1.3 | 1.47
CCCCC(F)(F)[C@@]1(O)CC[C@H]2[C@@H](CC(=O)[C@@H]2CCCCCCC(=O)O)O1 [Lubiprostone] | 1.06 | 1.09 | 1.21 | 1.29 | 0.966 | 1.1
C[C@H](NC(=O)[C@@H](Cc1ccc2ccccc2c1)NC(=O)[C@@H](C)N)C(=O)N[C@@H](Cc1c[nH]c2ccccc12)C(=O)N[C@H](Cc1ccccc1)C(=O)N[C@@H](CCCCN)C(N)=O | 1.39 | 0.626 | 1.01 | 0.873 | 2.01 | 1.29
CN[C@H]1C(=O)N[C@@H]2Cc3ccc(cc3)Oc3cc4cc(c3O[C@@H]3O[C@H](C(=O)O)[C@@H](O)[C@H](O)[C@H]3NC(=O)CCCCCCCCC(C)C)Oc3ccc(cc3Cl)[C@@H](O)[C@@H]3NC(=O)[C@H](NC(=O)[C@@H]4NC(=O)[C@@H](NC2=O)c2cc(cc(O)c2Cl)Oc2cc1ccc2O)c1ccc(O)c(c1)-c1c(O[C@H]2O[C@H](CO)[C@@H](O)[C@H](O)[C@@H]2O)cc(O)cc1[C@@H](C(=O)NCCCN(C)C)NC3=O [Dalbavancin] | 0.58 | 0.819 | 1.15 | 0.48 | 0.566 | 0.603
C=C[C@]1(C)C[C@@H](OC(=O)CS[C@@H]2C[C@H]3CC[C@@H](C2)N3C)[C@]2(C)[C@H](C)CC[C@]3(CCC(=O)[C@H]32)[C@@H](C)[C@@H]1O [Retapamulin] | 1.44 | 1.81 | 1.32 | 1.51 | 1.51 | 1.59
COc1ccc(-c2nc3cc(C4=NNC(=O)CC4C)ccc3[nH]2)cc1 (stereo unspecified) [Pimobendan] | 1.43 | 1.4 | 1.01 | 1.27 | 1.2 | 1.02
CN(C)CCOc1ccc(-c2nc(-c3ccncc3)c(-c3ccc4c(c3)CC/C4=N\O)[nH]2)cc1 | 1.49 | 1.63 | 2.08 | 2.65 | 4.66 | 2.22
C[C@H](NC(=O)Cc1cc(F)cc(F)c1)C(=O)N[C@@H]1C(=O)N(C)c2ccccc2-c2ccccc21 | 0.725 | 1.36 | 1.17 | 1.09 | 0.895 | 0.686
COC(=O)C1=C(C)NC(C)=C(C(=O)OCCN2CCN(C(c3ccccc3)c3ccccc3)CC2)C1c1cccc([N+](=O)[O-])c1 (stereo unspecified) [Manidipine 2HCl] | 1.93 | 2.35 | 1.3 | 1.11 | 1.84 | 1.95
O=C(Nc1cc(C(F)(F)F)ccc1N1CCCCC1)c1ccncc1 | 0.961 | 1.47 | 0.983 | 0.794 | 0.96 | 1.67
Clc1ccc(CCCOCCCN2CCCCC2)cc1 [Pitolisant hydrochloride] | 0.716 | 0.836 | 0.816 | 0.98 | 0.955 | 0.758
CN(C)CC/C=C1/c2ccccc2Sc2ccc(Cl)cc21 [Chlorprothixene] | 1.17 | 0.711 | 1.22 | 1.27 | 1.86 | 1.33
CCCN[C@H]1CCc2nc(N)sc2C1 [Pramipexole 2HCl Monohydrate] | 0.779 | 1.01 | 1.58 | 1.08 | 0.888 | 1.26
CCN(CC)C(=O)C1(c2ccccc2)CC1CN (stereo unspecified) [Milnacipran HCl] | 1.2 | 1.04 | 0.974 | 1.14 | 0.468 | 0.854

SMILES | Euclidean distance (786-O) | Euclidean distance (A549) | Euclidean distance (DU145) | Euclidean distance (FB) | Euclidean distance (HEPG2) | Euclidean distance (OVCAR4)
O=C(NCCO[N+](=O)[O-])c1cccnc1 [Nicorandil] | 1.26 | 0.857 | 1.26 | 1.09 | 0.784 | 1.38
Cc1ccc(C(=O)Nc2cccc(C(F)(F)F)c2)cc1Nc1nc(-c2cccnc2)nc2c1cnn2C | 3.33 | 3.93 | 3.91 | 1.82 | 3.78 | 1.46
CSc1ccc2c(c1)N(CCC1CCCCN1C)c1ccccc1S2 (stereo unspecified) [Thioridazine hydrochloride] | 2.83 | 2.98 | 2.37 | 3.14 | 3.33 | 2.62
Nc1nc(=O)c2nc(CNc3ccc(C(=O)N[C@@H](CCC(=O)O)C(=O)O)cc3)cnc2[nH]1 [Folic acid] | 1.19 | 0.776 | 0.987 | 0.817 | 0.743 | 1.25
CC(=O)c1cc([N+](=O)[O-])c(Sc2ccc(F)cc2F)s1 | 0.453 | 0.953 | 0.697 | 0.781 | 2.06 | 1.97
CC(C)(O)c1ccccc1CC[C@@H](SCC1(CC(=O)O)CC1)c1cccc(/C=C/c2ccc3ccc(Cl)cc3n2)c1 [Montelukast Sodium] | 0.941 | 0.527 | 0.759 | 0.512 | 0.526 | 0.733
O=C(Nc1cccc(Cl)c1)c1ccccn1 | 1.22 | 0.467 | 0.841 | 0.785 | 0.522 | 0.899
CC(C)C[C@@H](C=O)NC(=O)[C@H](CC(C)C)NC(=O)[C@H](CC(C)C)NC(=O)OCc1ccccc1 | 3.8 | 3.23 | 3.14 | 3.41 | 3.64 | 4.07
CCn1c(N)c(C(=O)NC)c(=O)c2ccc(C#CC(C)(O)COC)nc21 (stereo unspecified) | 0.634 | 0.765 | 0.681 | 1.97 | 1.53 | 0.668
NCCCCCNCC12CC3CC(CC(C3)C1)C2 [IEM 1754 dihydrobroMide] | 0.936 | 0.504 | 0.662 | 0.973 | 2.44 | 0.664
Oc1c(Cl)cc(Cl)cc1Sc1cc(Cl)cc(Cl)c1O [Bithionol] | 0.758 | 0.588 | 0.524 | 0.97 | 1.02 | 1.23
O=C(Nc1ccccc1-c1cn2c(CN3CCNCC3)csc2n1)c1cnc2ccccc2n1 | 6.03 | 5.64 | 5.63 | 5.74 | 5.23 | 5.14
Cc1c(N)c(=O)n(-c2ccccc2)n1C [4-Aminoantipyrine] | 1.29 | 0.968 | 1.5 | 0.907 | 0.845 | 1.32
CC(C)(CO)[C@@H](O)C(=O)NCCCO [D panthenol] | 1.37 | 0.791 | 0.819 | 1.14 | 0.659 | 1.64
O=C(O)Cc1ccccc1Nc1c(Cl)cccc1Cl [Diclofenac Epolamine] | 0.939 | 0.571 | 1.14 | 0.969 | 0.65 | 1.22
CCCCCN(C)CCC(O)(P(=O)(O)O)P(=O)(O)O [Ibandronate sodium] | 1.42 | 1.09 | 0.856 | 1.59 | 1.38 | 1.49
CC(=O)OC1CC2CCC1(C)C2(C)C (stereo unspecified) [Bornyl acetate] | 1.09 | 0.894 | 1.24 | 1.11 | 0.74 | 1.29
O=C(CCCCCCNC(=O)c1cnc(N(c2ccccc2)c2ccccc2)nc1)NO [Ricolinostat (ACY-1215)] | 1.87 | 1.63 | 1.29 | 3.31 | 2.26 | 2.18
CC(C)COc1ccc(CNC(=O)N(Cc2ccc(F)cc2)C2CCN(C)CC2)cc1 [Pimavanserin] | 4.02 | 4.29 | 3 | 5.4 | 5.24 | 3.47
CC#CC(=O)N1CCC[C@H]1c1nc(-c2ccc(C(=O)Nc3ccccn3)cc2)c2c(N)nccn12 [Acalabrutinib (ACP-196)] | 0.929 | 0.693 | 2.19 | 1.3 | 3.25 | 1.22
C[C@@H]1C[C@H]2[C@@H]3CCC4=CC(=O)C=C[C@]4(C)[C@@]3(F)[C@@H](O)C[C@]2(C)[C@@]1(O)C(=O)CO [Dexamethasone (DHAP)] | 1.45 | 2.32 | 2.14 | 1.75 | 0.718 | 1.86
O=C(O)CCC(=O)OC[C@@H](NC(=O)C(Cl)Cl)[C@H](O)c1ccc([N+](=O)[O-])cc1 [Chloramphenicol sodium succinate] | 1.83 | 1.28 | 0.814 | 0.919 | 0.53 | 1.07
CC1(C)S[C@@H]2[C@H](NC(=O)Cc3ccccc3)C(=O)N2[C@H]1C(=O)O [Benzylpenicillin potassium] | 1.15 | 0.89 | 1.18 | 0.93 | 0.711 | 1.48
